Pf Dd2 inh: qHTS Primary assay for Inhibitors of Plasmodium falciparum Dd2 growth in vitro; P. falciparum Dd2 growth, SYBR Green, 72 h; Potency, µM (highest dose often 28.9 µM), inactives show at the highest dose activity, negative = inhibition, most hits filed as inhibitors; actives 4.3% (n = 120,000); active = well fitted inhibition curve with a large enough effect;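 also: plate controls were DMSO vehicle for no effect and reference drug for full effect; nearly all actives have a fitted effect of over 65% in size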
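Infected erythrocytes (Dd2, 0.3% parasitemia, 2.5% hematocrit final) are added to compound in RPMI-1640/Albumax II medium, grown 72 h at 37C in low oxygen, then lysed with saponin/Triton-X containing SYBR Green and read by fluorescence.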
Active calls of the source: *; i = inactive; [ ] = another dose, or the depositor's remark. Many of the other results were omitted from the sample, so hits are more common in it than they were. Potency is read from the fitted curve at half-maximal effect.

SMILES	Pf Dd2 inh
CCCNC(=O)c1c(OCC2CC2)cc(=O)n2c1CCOCC2	-1%
COc1ccc(C(=O)N2CCCC(CO)CCNC(=O)CC2)cn1 (configuration not stated)	-10%
COc1cc(-c2oc3ccc(C)cc3c(=O)c2O)cc(OC)c1OC	13µM*
O=C(c1ccc(F)c(Cl)c1)N1CCC2(CC1)CN(c1ccccc1)C2=O	-24%
COc1ccc(-c2nc3cnccn3c2NCCC(=O)O)cc1	-3%
CCN1c2cc(C(=O)Nc3ccc(Cl)c(Cl)c3)ccc2C(=O)N2CCCCC21 (configuration not stated)	-8%
N#Cc1cccc(CN2Cc3[nH]cnc3C[C@H]2C(=O)NCc2ccco2)c1	-6%[44.1 µM]
O=[S+]([O-])(c1ccccc1)N1CCCC2(CC(c3cccnc3)=NO2)C1 (configuration not stated)	0%
COc1ccc(NC(=O)Cn2cc(S(=O)(=O)c3ccccc3)c(=O)c3cc4c(cc32)OCO4)cc1	-16%
Cc1ccccc1C(=O)NC1CCN(c2nc3ncccc3o2)CC1	i
COc1cccc(NC(=O)c2sc3nc(C)c(C(=O)Nc4ccc(C)cc4C)c(-c4ccco4)c3c2N)c1	3.2µM*
CC1=C[C@@H](CNC(=O)c2cccnc2)[C@H](C(C)C)C[C@H]1Cc1nc2ccc(F)cc2[nH]1	i
CCc1ccccc1NC(=O)Cn1ccn2nc(-c3ccc(F)cc3)c(CO)c2c1=O	-9%
COc1cccc(C(=O)c2sc(Nc3ccc(F)c(Cl)c3)nc2N)c1	i
CC(=O)N1CCCCC1c1nnc2n1CCNC2 (configuration not stated)	16%[44.1 µM]
CCc1cccc(-n2nnnc2N2CCN(C(=O)Nc3ccc(C)c(Br)c3)CC2)c1	-17%
O=C(c1noc(-c2ccc(F)cc2)n1)N1CCN(c2ccc(Cl)cc2)CC1	47%
COc1ccccc1-c1cc2c(nc1OC)nc(CC1CC1)n2C	13µM*
Cc1cc(CNC(=O)[C@@H]2CCC[C@@H](NC(=O)c3cccnc3)CN(C)C(=O)C2)no1	13%[44.1 µM]
CCc1ccc(CN2CC(C(=O)NCc3ccncc3)C3(CCOCC3)C2)cc1 (configuration not stated)	-10%
CCCc1cnc2c(c1SCC(=O)Nc1cccc(C)c1C)c(=O)n(C)c(=O)n2C	1%
c1ccc(-c2noc(-c3cncnc3N3CCN(c4ccccc4)CC3)n2)cc1	-11%
COc1ccc(CNC(=O)C2CCN(Cc3nc(-c4ccc(OC)c(OC)c4)oc3C)CC2)cc1	-26%
COc1cc(OC)c(NC(=O)c2ccc3c(Cl)c4c(nc3c2)CCCC4)cc1Cl	14%
O=C(Cc1ccccc1Cl)N1CCC2(CC1)NC(=O)N(c1cccc(F)c1)N2	-9%
SMILES	Pf Dd2 inh
CCOc1ccc(NC(=O)CCn2cnc3onc(-c4ccc(F)cc4)c3c2=O)cc1	i
O=C(N[C@@H]1CCN(C(=O)c2ccc3cc[nH]c3c2)C[C@H]1O)c1cnccn1	1%
COCCn1c(CO)nnc1C1CC(NC(=O)c2cc(C)n3nc(C)cc3n2)C1 (configuration not stated)	-4%
COc1ccc(-c2cc3ccc(O)c(CN4CCOCC4)c3oc2=O)cc1OC	10µM*
O=C1N[C@H](CCC(=O)N2CCN(CCc3ccccn3)CC2)C(=O)Nc2ccccc21	5%
O=C(N[C@H](c1ccccn1)C1CC(O)C1)c1cc(=O)n(-c2ccccc2)[nH]1 (some centres not stated)	1.4µM*
O=C(NC1CCCN(c2cc(-c3ccccc3)[nH]n2)C1)c1cc(F)ccc1Cl (configuration not stated)	i
Cc1noc([C@@H]2CN(C(=O)Cc3c(F)cccc3Cl)C[C@H]2CO)n1	13%
COc1ccc(F)c(CN2CCCC3(CCN(c4cc(C)nc(N)n4)C3)C2)c1 (configuration not stated)	4µM*
Cc1nn(CCC#N)c(C)c1[C@@H]1C=C[C@@H](NC(=O)Nc2ccccc2)C1	-16%[44.1 µM]
CN(c1ccccc1)S(=O)(=O)c1ccc(NC(=O)c2nc(S(C)(=O)=O)ncc2Cl)cc1	15%[5.79 µM]
COCCn1c(CN2C(=O)COc3ccccc32)nnc1C1CC(N)C1 (configuration not stated)	-12%
O=C(CCN1CCn2nc(CO)cc2C1)Nc1nnc(C2CC2)s1	-6%
O=C(CN1C(=O)NC2(CCS(=O)(=O)CC2)C1=O)Nc1cc(F)cc(F)c1	23%
Cc1cc(C(=O)N2CC[C@](O)(c3ccccc3)[C@H](N(C)C)C2)n[nH]1	27%[5.79 µM]
O=C(CN1CC2CC(C1)[C@H]1CCCC(=O)N1C2)NCc1ccc(N2CCOCC2)cc1 (some centres not stated)	-20%
O=C(c1ccccc1)N1CC[C@H]2COC(=O)N2c2cc(F)ccc2C1	18%[44.1 µM]
O=C(C1CC(=O)N(C2CCCCC2)C1)N1CCC2(CC1)NCCc1c2[nH]c2ccccc12 (configuration not stated)	i
COCCC1(C(=O)O)CCCN(C(=O)N2CCN(C)CC2)C1 (configuration not stated)	-11%
CC(C)=CCC1(CO)CCCN(C(=O)c2cccn2C2CC2)C1 (configuration not stated)	-10%
Cc1n[nH]c(C)c1CCc1nc2c3ccccc3nc(SCC(=O)Nc3ccc(F)cc3)n2n1	8.9µM*
O=C(NCCc1c[nH]c2ccccc12)[C@@H]1C[C@H]2C(=O)NCCCCCCN(C(=O)c3ccco3)[C@H]2C1	1.1µM*
Cc1nn(C)c(C)c1S(=O)(=O)N1CCC(c2noc(-c3cccnc3)n2)C1 (configuration not stated)	41%[5.79 µM]
CC(CNC(=O)Cn1c(-c2cccs2)cc2ccccc21)c1ccccc1 (configuration not stated)	11µM*
O=C(c1ccncc1)N1CCC2(CC1)CN(c1ncccn1)CC2CO (configuration not stated)	i
SMILES	Pf Dd2 inh
Cc1ccc(-c2nccn3cc(C(=O)N4CCN(C5CCN(C)CC5)CC4)nc23)cc1	6%
Cc1cc(C)nc(-n2nc(C)c3c2N(Cc2ccccc2C)C(=O)CC3c2ccc(Cl)cc2)n1 (configuration not stated)	8.9µM*
O=C(CCC[C@@H]1[C@H]2CCCN3CCC[C@@H](CN1C(=O)C1CCOCC1)[C@@H]23)NCc1ccccc1	4%
c1cc(-c2cc(-c3ccncc3)c3cncn3c2)cc(N2CCOCC2)c1	i
COc1ccc(OC2CN(Cc3ccc(NC(C)=O)cc3)C2)cc1	-3%
Cc1noc(C)c1CN1CCc2nc(C(=O)Nc3cccc(C(F)(F)F)c3)oc2CC1	13µM*
O=C1NCCCCCCN(C(=O)C2CC2)[C@H]2C[C@H](C(=O)N3CCc4ccccc4C3)C[C@@H]12	i
COc1ccc(OC)c(CN2CCC3(CC2)OCCN(Cc2ccccc2)C3=O)c1	-19%[44.1 µM]
Cc1ccc(-c2nc3c(c(SCC(=O)N(C)c4ccccc4)n2)Cc2c(CO)cnc(C)c2O3)cc1	5.6µM*
O=C(Nc1ccc(F)cc1)C1CN(c2ccccc2)C(=O)N1 (configuration not stated)	3%[44.1 µM]
COCC(=O)N1CCc2nc(N3CCc4ccccc4C3)[nH]c(=O)c2CC1	i[5.79 µM]
Cn1ncc(N2CCC(NC(=O)Cc3cccs3)CC2)cc1=O	i
Cc1ccc(Cl)cc1-n1nc(-c2c(C)nc3scc(CC(=O)NCCC(C)C)n3c2=O)cc1C	7.9µM*
COc1ccc(N2Cc3c(ncnc3N3CCC(N4CCCCC4)CC3)N(C)CC2=O)cc1	-18%
COc1ccc2nc3n(c2c1)[C@@H](CNCc1ccc(C#N)cc1)COC3	i
O=C(Cn1nc2n(c1=O)CCCC2)NCc1ccc2c(c1)OCO2	7%
O=C(c1cccs1)N1CC(Oc2cccc(-c3nc(-c4ccccc4)no3)c2)C1	-17%[5.79 µM]

High-throughput results (PubChem)
